The results in this text go back to PubChem BioAssay (NCI).

About 83,000 compounds went through this panel and 20% of them were active in at least one assay; those are over-represented in the sample as a whole.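 Cell lines were cultured in 96-well plates, exposed to a single compound concentration, and assessed for percent growth 48 hours later.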 A number with no mark means an inactive call. The source made the active and inactive calls. How the source made its calls: active means growth percent below 10; inactive means the rest.

The test concerns HL-60(TB) leukemia. As to the kind of experiment: NCI-60 one-dose screen, 48 h (100 = growth as untreated, 0 = no growth, -100 = all killed). The conditions noted are these: 10 µM unless noted.
`ClC1=C(Cl)C(Cl)=C(Cl)C1=Cc1ccc(Cl)cc1Cl`: the growth was -12.7% (active).
The figure for `COc1ccc(-n2nc(C)c3c(Oc4ccc(NC(=O)Nc5c(Cl)cccc5Cl)cc4)ncnc32)cc1` is 100%.
As for `CC(C)=C[C@@H]1c2c(c3ccccc3n(C)c2=O)O[C@H]2c3c(c4ccccc4n(C)c3=O)OC(C)(C)[C@@H]12`, the figure is 20.4%.
`COC(=O)c1c(C)[nH]c(/C=C2\N=C(c3ccc[nH]3)C=C2OC)c1C`: the growth is 4.25% (active).
Regarding `CCCC(=O)Nc1ccccc1C(=O)O`, the growth was 94.1%.
The figure for `COc1ccc(-c2[nH]c3ccccc3c2/C=C(\C#N)S(=O)(=O)c2ccccc2)cc1` is -28.4% (active).
`CCOC(=O)c1c(-c2ccc(C)cc2)c(C#N)c(=O)n(-c2cccc(C(F)(F)F)c2)c1N`: the growth was 102%.
As for `O=S(=O)(NCCNc1cc(-c2c(-c3cccc(O)c3)nc3sccn23)ccn1)c1ccc(Cl)cc1`, the figure is 84.3%.
Regarding `CCCCCCCCOC(=O)C(C)OC(=O)OCCOCCOC(=O)OC(C)C(=O)OCCCCCCCC` (stereo not given), the growth is 108%.
The figure for `O=C(Nc1ccccc1)c1ccco1` is 95.7%; for `O=C(CCCN1CCOCC1)Nc1ccc(Cn2nnc3c2C(=O)c2nnn(Cc4ccc(NC(=O)CCCN5CCOCC5)cc4)c2C3=O)cc1` it is -7.47% (active); for `CC(=O)Nc1ccc(S(=O)(=O)NC2CCCCC2)cc1` it is 96%.
Consider `CC(NNC(C)c1ccccc1)c1ccccc1` (stereo not given), for which the growth is 113%.
With `COc1ccc(/C=C2/CN(C(=O)c3ccc(C)cc3)C/C(=C\c3ccc(OC)cc3)C2=O)cc1`, the growth was 80%.
As for `O=C(CSc1nnc(Nc2ccccc2)s1)NCCc1ccc(F)cc1`, the growth is 110%.
As for `CC(C)Nc1cc(-c2c[nH]c(C(=O)N[C@H](CO)c3cccc(Cl)c3)c2)c(Cl)cn1`, the figure is 3.3% (active); as for `COc1cc2c(cc1OC)C(=O)C(Br)CC2` (stereo not given), 27.3%; as for `O=[N+]([O-])c1cccc(-c2nc3sccn3c2-c2ccnc(NCCCNS(=O)(=O)c3ccc(C(F)(F)F)cc3)n2)c1`, 0.27% (active).
As for `C1=C\COCc2cc(ccc2OCCN2CCCC2)Nc2nccc(n2)-c2cccc(c2)COC/1`, the growth is -34.6% (active).
As for `CN(C)N1C(=O)c2c(Cl)c(Cl)c(Cl)c(Cl)c2C1=O`, the figure is 95.8%; as for `Cc1ccc(-c2nc3nc(-c4ccc(Cl)cc4)nc(N4CCCNCC4)c3o2)cc1`, -67.6% (active).
The figure for `COC1CCC(N2C(=O)CNc3ncc(-c4ccc(C(C)(C)O)nc4)nc32)CC1` (stereo not given) is 11.2%.
The figure for `COc1ccc(C(=O)NC(=O)Nc2ccc3c(c2)NC(=O)/C3=C\c2[nH]c(C)c(C(=O)O)c2C)c(F)c1` is 80.8%; for `COC(=O)[C@]12CC[C@@H](C(=O)/C=C/c3cccnc3)[C@@H]1[C@H]1CC[C@@H]3[C@@]4(C)C/C(=C/c5cccnc5)C(=O)C(C)(C)[C@@H]4CC[C@@]3(C)[C@]1(C)CC2` it is -30.2% (active).
For the compound `Cc1ccc(C(O)C2CC2)cc1` (stereo not given), the growth was 99.3%.
